Assay outcomes deposited in PubChem BioAssay by National Center for Advancing Translational Sciences (NCATS).
Rows were chosen to be rich in hits. Some 5.8% of all compounds tested hit in one or more screens of this group.
VP16 counter: inhibits Gal4-VP16 luciferase reporter, ROR gamma counter-screen; AID 2546; Drosophila S2 Gal4-VP16 UAS-luciferase, luminescence, 20 h; 310,000 compounds, 3.5% hits; Potency, µM (series often up to 53.6 µM), inactives show at the top dose activity, negative = inhibition, most hits filed as inhibitors;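 also: Gal4-VP16 expression switched on by copper sulfate through the metallothionein promoter; potency is read from the fitted curve at half-maximal effect; % is scaled to controls: 0 for no effect and ±100 for the full control effect; nearly all actives have a fitted effect of over 50% in size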
uPA surface inh: blocks generation of uPA at the cell surface. cell surface uPA generation assay, qHTS. Potency, µM (highest dose often 38.3 µM), for the others: at the top dose activity change, negative = inhibition, actives largely listed as inhibitors. 330,000 compounds, 0.31% hits. AID 540303; active = well fitted inhibition curve with a large enough effect; inconclusive = small, poorly fitted or top-dose-only effect; inactive = no such curve, though single readings can be large or run the other way; tested in mouse RAW 264.7 cells; also: potency is read from the fitted curve at half-maximal effect; % is scaled to controls: 0 for no effect and ±100 for the full control effect; nearly all actives have a fitted effect of over 55% in size
RORg inh: blocks mouse ROR gamma transcriptional activity | P51450 | Drosophila S2 Gal4-RORgamma UAS-luciferase reporter, 20 h | Potency, µM (series often up to 53.6 µM), for the others: top-dose activity change, negative = inhibition, hits mostly inhibitors | 310,000 compounds, 5.4% hits | AID 2551; also: potency is read from the fitted curve at half-maximal effect; % is scaled to controls: 0 for no effect and ±100 for the full control effect; nearly all actives have a fitted effect of over 60% in size
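Stable Schneider cell line, Gal4 DNA-binding domain fused to ROR gamma, UAS-luciferase. Cmpd 1 hr RT → CuSO4 700 uM final → 20 hr RT → luciferase reagent 10 min → luminescence.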
TRPV1 PAM: potentiators of human vanilloid receptor 1 (TRPV1). 320,000 compounds, 0.02% hits. Q8NER1. potentiation, % at 8.33 µM. TRPV1-expressing cells, Fluo-8 calcium influx, capsaicin EC20 potentiation; in the data active = potentiation above about 80%; inconclusive = between about 30% and that limit; also: 0% is about no effect
Target sequence (Q8NER1 whole entry, looked up): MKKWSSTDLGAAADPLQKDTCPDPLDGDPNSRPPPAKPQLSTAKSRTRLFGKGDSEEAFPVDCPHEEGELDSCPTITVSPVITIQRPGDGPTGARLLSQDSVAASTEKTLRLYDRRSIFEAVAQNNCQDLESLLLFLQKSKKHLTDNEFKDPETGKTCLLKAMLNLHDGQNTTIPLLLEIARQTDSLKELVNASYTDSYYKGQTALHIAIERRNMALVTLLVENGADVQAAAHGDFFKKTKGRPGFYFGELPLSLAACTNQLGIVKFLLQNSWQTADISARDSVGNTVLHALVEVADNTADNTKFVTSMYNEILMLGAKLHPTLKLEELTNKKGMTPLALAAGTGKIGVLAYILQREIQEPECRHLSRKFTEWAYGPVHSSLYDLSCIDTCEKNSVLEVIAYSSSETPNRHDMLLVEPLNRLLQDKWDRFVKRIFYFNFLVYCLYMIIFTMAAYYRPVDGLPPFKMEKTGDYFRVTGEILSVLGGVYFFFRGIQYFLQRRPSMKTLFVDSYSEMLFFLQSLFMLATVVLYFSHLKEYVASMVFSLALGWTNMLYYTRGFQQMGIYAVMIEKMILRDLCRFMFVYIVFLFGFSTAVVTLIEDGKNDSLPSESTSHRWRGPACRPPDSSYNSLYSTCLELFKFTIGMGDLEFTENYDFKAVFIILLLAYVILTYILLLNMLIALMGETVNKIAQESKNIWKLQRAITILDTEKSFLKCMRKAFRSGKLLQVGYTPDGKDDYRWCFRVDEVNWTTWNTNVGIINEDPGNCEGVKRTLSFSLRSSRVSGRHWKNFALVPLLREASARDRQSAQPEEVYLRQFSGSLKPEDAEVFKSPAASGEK
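TRPV1-expressing cells were cultured overnight at 35.5C and loaded with Fluo-8 calcium dye for 40 to 90 min at room temperature. After a 10 s baseline, compound was added and calcium influx was read kinetically for 3 min (ex 480/em 520 nm).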
TRPV1 ag: agonists of human vanilloid receptor 1 (TRPV1). Q8NER1. 320,000 compounds, 0.19% hits. activation, % at 8.33 µM. TRPV1-expressing cells, Fluo-8 calcium influx, agonist mode; in the data active = activation above about 80%; inconclusive = between about 30% and that limit; also: 0% is about no effect
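TRPV1-expressing cells were cultured overnight at 35.5C and loaded with Fluo-8 calcium dye for 40 to 90 min at room temperature. After a 10 s baseline, compound was added and calcium influx was read kinetically for 3 min (ex 480/em 520 nm).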
Active calls of the source: *; u = inconclusive; x = not tested or not shown; [ ] = another dose, or the depositor's remark. Unless noted, calls follow the shape of the dose curve; as a rule, active = well fitted curve in the direction sought with a large enough effect; inconclusive = small, poorly fitted or top-dose-only effect, or another doubt; inactive = no such curve, though single readings can be large; an effect the other way counts as inactive or inconclusive.

SMILES | VP16 counter | uPA surface inh | RORg inh | TRPV1 PAM | TRPV1 ag
CCOC(=O)c1cnc2c(OC)cccc2c1N1CCN(c2ccccc2OC)CC1 | -9.9% | -1.9% | -40.7% | -11.7 | 23.7
CCN(C(=O)CSc1nnc(-c2ccco2)n1C)c1c(N)n(Cc2ccccc2)c(=O)[nH]c1=O | x | 4.2% | x | 0.2 | -0.2
Cc1cc2c(=O)n(Cc3ccco3)c(SCC(=O)c3ccc(Cl)s3)nc2s1 | u | x | u | -1.2 | 6.5
Cc1cnc(NC(=O)CCc2ccccc2)s1 | 3.5% | 10µM* | -1.8%[1.91 µM] | 6.3 | 9.4
Cc1cc(N/N=C/c2ccccc2)nc(N2CCOCC2)n1 | -13.1% | 10.3% | 38.4% | -13.3 | 85.5*
COc1cc(C(=O)N/N=C/c2cc([N+](=O)[O-])cs2)cc(OC)c1OC | u | -13.2% | 3.98µM* | -1.1 | -4.5
CCc1ccc(-n2c(C)n[nH]c2=S)cc1 | u | 2.4% | 10µM* | -0.9 | 0.4
Cc1cc(C(=O)COC(=O)c2ccc(N)c([N+](=O)[O-])c2)c(C)n1-c1ccc2c(c1)OCO2 | u | u | u | 8.7 | 1.1
Cc1cccc(C)c1NC(=S)/C(=C(\[O-])c1cccs1)[n+]1ccccc1 | 20µM* | -4.3% | u | -14.4 | -5.5
S=C(NNC(=S)Nc1ccccc1)Nc1ccccc1 | u | -2.2% | -15.9% | 18.2 | 6.5
O=C(C1CCC(Cn2c(=S)[nH]c3ccccc3c2=O)CC1)N1CCOCC1 (stereo unspecified) | u | x | 11.2µM* | 15.6 | 1.1
O=C(N/N=C/c1cc([N+](=O)[O-])ccc1O)C1C2CCCCC21 (stereo unspecified) | 2.82µM* | x | 0.891µM* | 4.7 | 4.7
Cc1cc(C)cc(-n2c(C)cc(/C=N/NC(=O)c3cccc([N+](=O)[O-])c3C)c2C)c1 | 4.47µM* | -8.5% | 2.82µM* | 5.0 | -2.4
CC(C)OC(=O)CC(=O)CSc1nc2c(c(-c3cccs3)c1C#N)CCC2 | u | 22.8% | 14.2% | -9.0 | -5.4
CC1CCN(CCCn2c(=S)[nH]c3ccccc3c2=O)CC1 | 7.9% | 0.6% | -32.8% | 1.0 | 0.4
CC(=O)c1sc(NC(=O)C2(F)C(F)(F)C(F)(F)C(F)(F)C(F)(F)C2(F)F)nc1C | 3.55µM* | u | 3.98µM* | 1.1 | -1.5
CC1=C/C(=N\N=C2\NC(=O)C(CC(=O)Nc3ccccc3)S2)CC(C)(C)C1 (stereo unspecified) | u | -9.0% | 1.58µM* | 4.5 | 4.9
CN(C)C(=O)C1C2NC(=S)N(c3cccc(Cl)c3)C1(C)Oc1ccc(Cl)cc12 (stereo unspecified) | u | -1.2% | 10µM* | -7.5 | 15.2
O=C(N/N=C/c1c(O)n(-c2ccccc2Cl)c(=O)c2ccccc12)C1COc2ccccc2O1 (stereo unspecified) | 2.82µM* | -3.3% | 3.98µM* | -7.4 | 21.8
Cc1ccc2c(c1)N(C(C)C(=O)NCc1cccs1)C(=O)CO2 (stereo unspecified) | 8.0%[10 µM] | 4.9% | 19.9% | -1.6 | -1.0
O=C(CCN1CCCCC1)c1ccc2c(c1)OCCO2 | 7.94µM* | -20.0% | 11.2µM* | 1.7 | -1.8
CCOc1cc(NC(=S)NCC2CCCO2)c(OCC)cc1NC(=O)c1ccccc1F (stereo unspecified) | 7.94µM* | 11.8% | 3.16µM* | -14.1 | u
CCC(C)c1ccc(NC(=S)NCc2ccccc2OC)cc1 (stereo unspecified) | 8.91µM* | x | 2.24µM* | -11.9 | 83.2*
COc1cc(C(=O)NCC(=O)N/N=C/c2cccnc2)cc(OC)c1OC | -10.4% | 1.3% | -24.8% | -7.4 | 0.3
Cc1ccc(Nc2nc(-c3cccnc3)nc3ccccc23)cc1 | -4.1% | -10.1% | 18.5% | 2.9 | 95.1*
SMILES | VP16 counter | uPA surface inh | RORg inh | TRPV1 PAM | TRPV1 ag
Cc1noc(C)c1-c1ccc2ncnc(NCc3ccccc3Cl)c2c1 | 5.2% | x | -32.2% | x | x
COC(=O)c1sc(NC(=S)NC(=O)c2ccc(F)cc2)nc1C | -4.9%[10 µM] | x | 0.3% | -4.7 | 2.9
CCOc1ccc(N=Nc2cc(C(C)C)ccc2O)cc1 | -0.1% | 0.4% | 0.1% | -3.9 | 9.0
CC(=O)c1cc(NC(=O)c2cccc(C(F)(F)F)c2)c(=O)oc1C | 7.08µM* | -8.1% | 3.16µM* | -10.0 | 4.0
COc1ccccc1Oc1ccc(Oc2ccccc2OC)cc1 | -0.7% | 5.3% | u | 13.5 | 0.5
CCOc1ccccc1C(=O)OCC(=O)NCCNC(=O)COC(=O)c1ccccc1OCC | -14.1% | 1.1% | -0.8% | 1.4 | 2.0
C[Si](C)(C)C#Cc1ccccc1NC(=S)Nc1ccccc1 | u | x | 14.1µM* | x | x
O=C(COc1cccc(Cl)c1)NNC(=S)Nc1ccccc1 | 1µM* | -1.1% | 0.891µM* | 6.1 | -7.4
O/N=C(\c1ccccn1)C1CC1c1ccccc1 (stereo unspecified) | -13.1% | 1.0% | 12.6µM* | 15.1 | 5.9
COc1ccc(CCNC(=O)CSc2nc3ccccc3o2)cc1 | -2.3% | 8.9% | -0.8% | -2.1 | -0.5
Nc1c(-c2ccc(Cl)cc2)cnn1-c1ccccc1 | 4.0% | -13.6% | -26.6% | -3.4 | u
O=C(CS(=O)Cc1ccco1)NCC=CCOc1cc(CN2CCCCC2)ccn1 (stereo unspecified) | -6.2% | x | 26.8% | x | x
NC(=O)CC(NC(=O)c1ccccc1)c1ccc(N2CCC(Br)CC2)c([N+](=O)[O-])c1 (stereo unspecified) | 12.6µM* | 14.2% | u | -0.2 | 2.0
CN(C)CC(=O)N1c2ccccc2CCc2ccc(NC(=O)c3ccc(N)cc3)cc21 | 7.08µM* | 3.6% | 7.94µM* | 13.4 | -3.0
O=C(O)CCNc1cc2ccccc2cc1C(=O)O | -12.4% | 1.7% | -16.4% | -9.2 | -1.1
Cc1ccccc1C(=O)NCC(=O)c1ccccc1 | x | -23.6% | x | x | x
Cc1csc(SCC(=O)Nc2cc(C(N)=O)cc(C(N)=O)c2)n1 | x | 7.5% | x | x | x
CCCc1cc(-c2n[nH]c(=S)n2-c2cccc(C)c2)cs1 | u | 1.7% | 1.41µM* | 13.8 | -1.2
CC(=O)Nc1ccc(Nc2nc(-c3ccccc3)nc3ccccc23)cc1 | 12.6µM* | -2.5% | -28.3% | 1.7 | -1.0
O=C(c1cccc2nc3ccccc3nc12)N1CCOCC1 | -0.7% | 0.5% | 10.1% | 22.8 | -2.4
CNC(=O)C(=O)Nc1cc2c3c(c1)CCN3C(=O)CC2 | -0.1% | -2.8% | -22.4% | -14.0 | 1.6
Cc1ccccc1NC(=O)COC(=O)c1ccc(S(C)(=O)=O)c([N+](=O)[O-])c1 | u | u | 14.1µM* | 0.6 | 0.8
O=C(N/N=C/c1cccnc1)c1ccc([N+](=O)[O-])cc1 | 2.0% | -2.1% | -5.2% | x | x
CN1C(=S)SC(C)(NO)C1(C)C (stereo unspecified) | u | x | 15.8µM* | -8.0 | -16.4
Cc1ccc(COc2ccccc2C(=S)N2CCCC2)cc1 | u | -2.5% | 15.8µM* | -7.0 | 12.8
COC(=O)c1ccccc1NC(=S)N(Cc1ccc2c(c1)OCO2)Cc1cc2cccc(C)c2[nH]c1=O | -10.8% | 6.4% | 8.7% | 9.1 | 2.2
COc1ccc(S(=O)(=O)N2CCOCC2)cc1NC(=O)CCc1nc2ccccc2c(=O)[nH]1 | -2.4% | 6.2% | -29.7% | -5.5 | -4.8
